Test results: PubChem BioAssay (Tox21)
Records with an inconclusive call do not appear. Active and inactive are the calls of the source. The call rests on the fitted dose curve; in most records, active means well fitted curve in the direction sought with a large enough effect in the repeat runs; inconclusive means weak or mixed curves; inactive means no such curve, though single readings can be large; an effect the other way counts as inactive or inconclusive.

Tests used:
[1] = A CellTox Green Cytotoxicity Assay to monitor cytotoxicity in HepG2 cells - 24 hour (AID 1224878); further: nearly all actives have a fitted effect of over 45% in size
Outline: (§1)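 Read-out is fluorescence of a cyanine dye excluded from live cells that stains DNA of dead HepG2 cells, with signal proportional to cytotoxicity. Plates were read at 0, 8, 16, 24, 32 and 40 h after compound addition.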

[2] = A CellTox Green Cytotoxicity Assay to monitor cytotoxicity in HepG2 cells - 40 hour (AID 1224879); further: nearly all actives have a fitted effect of over 40% in size
Outline: as §1

[3] = qHTS RealTime-Glo MT Cell Viability Assay in HEK293 cells - 0 hour (AID 1224880); further: top concentration of the series differs between compounds; nearly all actives have a fitted effect of over 45% in size
Outline: (§2)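 Cells were seeded together with NanoLuc luciferase and a prosubstrate that viable cells reduce to a luciferase substrate. After a 5 h incubation at 37 C/5% CO2, compounds were added and luminescence was measured repeatedly during 40 h of treatment.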

[4] = A CellTox Green Cytotoxicity Assay to monitor cytotoxicity in HEK293 cells - 32 hour (AID 1224881); further: nearly all actives have a fitted effect of over 40% in size
Outline: (§3)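 Nonlytic real-time cytotoxicity: HEK293 + CellTox Green reagent plated, 5 h preincubation, pintool compound addition (23 nL in DMSO), 37 C for 40 h, fluorescence measured at successive time points.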

[5] = A CellTox Green Cytotoxicity Assay to monitor cytotoxicity in HepG2 cells - 0 hour (AID 1224882); further: nearly all actives have a fitted effect of over 35% in size
Outline: as §1

[6] = A CellTox Green Cytotoxicity Assay to monitor cytotoxicity in HepG2 cells - 32 hour (AID 1224883); further: nearly all actives have a fitted effect of over 50% in size
Outline: as §1

[7] = A CellTox Green Cytotoxicity Assay to monitor cytotoxicity in HEK293 cells - 8 hour (AID 1224884); further: nearly all actives have a fitted effect of over 35% in size
Outline: as §3

[8] = qHTS RealTime-Glo MT Cell Viability Assay in HepG2 cells - 16 hour (AID 1224885); further: nearly all actives have a fitted effect of over 50% in size
Outline: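 HepG2 suspension premixed with RealTime-Glo reagents is plated at 600 cells per well and left 5 h at 37 C/5% CO2. Compounds in DMSO then go in, and bioluminescence reflecting viable cell number is recorded over 40 h.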

[9] = qHTS RealTime-Glo MT Cell Viability Assay in HEK293 cells - 24 hour (AID 1224886); further: top concentration of the series differs between compounds; nearly all actives have a fitted effect of over 50% in size
Outline: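 Reads taken at 0, 8, 16, 24, 32 and 40 h from the same wells. HEK293 cells (600/well) carried RealTime-Glo reagents from seeding, with compound added after a 5 h settle at 37 C.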

[10] = qHTS RealTime-Glo MT Cell Viability Assay in HEK293 cells - 8 hour (AID 1224887); further: top concentration of the series differs between compounds; nearly all actives have a fitted effect of over 50% in size
Outline: as §2
On the % scale 0 is the no-effect control and ±100 the full control effect.

C=CCn1cc[n+](C)c1
inactive: Potency [1] | Potency [2] | Potency [3] | Potency [4] | Potency [5] | Potency [6] | Potency [7] | outcome [8] | outcome [9] | outcome [10]

CCCCCCCCCCCCCCCCN(C)C
inactive: cytotoxicity [1] 1.92% [at 6.97 µM] | cytotoxicity increase [2] 0.0455% [at 6.97 µM] | activity change, negative = cytotoxicity [3] 2.86% [at 6.97 µM] | cytotoxicity increase [4] 3.45% [at 6.97 µM] | cytotoxicity [5] 2.28% [at 6.97 µM] | cytotoxicity increase [6] 1.06% [at 6.97 µM] | cytotoxicity increase [7] -0.796% [at 6.97 µM] | activity change, negative = cytotoxic [8] 0.191% [at 6.97 µM] | activity change, negative = cytotoxicity [9] 5.99% [at 6.97 µM] | activity change, negative = cytotoxicity [10] 5.23% [at 6.97 µM]

CCc1ccc(CC)cc1
inactive: Potency [1] | Potency [2] | Potency [3] | Potency [4] | Potency [5] | Potency [6] | Potency [7] | outcome [8] | outcome [9] | outcome [10]

NC(=O)CC[C@@H](N)C(=O)O
inactive: Potency [1] | Potency [2] | Potency [3] | Potency [4] | Potency [5] | Potency [6] | Potency [7] | outcome [8] | outcome [9] | outcome [10]

O=Cc1ccc(C(=O)O)cc1
inactive: Potency [1] | Potency [2] | Potency [3] | Potency [4] | Potency [5] | Potency [6] | Potency [7] | outcome [8] | outcome [9] | outcome [10]

CC(=O)c1ccc(O)c(C(N)=O)c1
inactive: Potency [1] | Potency [2] | Potency [3] | Potency [4] | Potency [5] | Potency [6] | Potency [7] | outcome [8] | outcome [9] | outcome [10]

C[C@@H]1CC[C@@]2(OC1)O[C@H]1C[C@H]3[C@@H]4CC[C@H]5C[C@@H](O)CC[C@]5(C)[C@H]4CC(=O)[C@]3(C)[C@H]1[C@@H]2C
inactive: cytotoxicity [1] -7.96% [at 6.97 µM] | cytotoxicity increase [2] -2.78% [at 6.97 µM] | activity change, negative = cytotoxicity [3] 0.253% [at 6.97 µM] | cytotoxicity increase [4] -0.706% [at 6.97 µM] | cytotoxicity [5] 2.51% [at 6.97 µM] | cytotoxicity increase [6] -3.63% [at 6.97 µM] | cytotoxicity increase [7] -0.568% [at 6.97 µM] | activity change, negative = cytotoxic [8] 0.914% [at 6.97 µM] | activity change, negative = cytotoxicity [9] -0.905% [at 6.97 µM] | activity change, negative = cytotoxicity [10] 2.92% [at 6.97 µM]

CN(C)CCC[C@@]1(c2ccc(F)cc2)OCc2cc(C#N)ccc21
inactive: Potency [1] | Potency [2] | Potency [3] | Potency [4] | Potency [5] | Potency [6] | Potency [7] | outcome [8] | outcome [9] | outcome [10]

Cc1cc(N)no1
inactive: Potency [1] | Potency [2] | Potency [3] | Potency [4] | Potency [5] | Potency [6] | Potency [7] | outcome [8] | outcome [9] | outcome [10]

CC(=O)SC[C@@H](C)C(=O)N1CCC[C@H]1C(=O)N[C@@H](Cc1ccccc1)C(=O)O
inactive: Potency [1] | Potency [2] | Potency [3] | Potency [4] | Potency [5] | Potency [6] | Potency [7] | outcome [8] | outcome [9] | outcome [10]

Cc1cc(C)c(C)c(C)c1
inactive: Potency [1] | Potency [2] | Potency [3] | Potency [4] | Potency [5] | Potency [6] | Potency [7] | outcome [8] | outcome [9] | outcome [10]

O=c1c(O)c(O)c1=O
inactive: Potency [1] | Potency [2] | Potency [3] | Potency [4] | Potency [5] | Potency [6] | Potency [7] | outcome [8] | outcome [9] | outcome [10]

CCCC(=O)CC
inactive: Potency [1] | Potency [2] | Potency [3] | Potency [4] | Potency [5] | Potency [6] | Potency [7] | outcome [8] | outcome [9] | outcome [10]

c1coc(Cn2cccc2)c1
inactive: Potency [1] | Potency [2] | Potency [3] | Potency [4] | Potency [5] | Potency [6] | Potency [7] | outcome [8] | outcome [9] | outcome [10]

CNC(=O)c1c(I)c(NC(C)=O)c(I)c(C(=O)O)c1I
inactive: Potency [1] | Potency [2] | Potency [3] | Potency [4] | Potency [5] | Potency [6] | Potency [7] | outcome [8] | outcome [9] | outcome [10]

CC[N+](C)(CC)CC
inactive: Potency [1] | Potency [2] | Potency [3] | Potency [4] | Potency [5] | Potency [6] | Potency [7] | outcome [8] | outcome [9] | outcome [10]

COc1cc2nc(N3CCN(C(=O)C4CCCO4)CC3)nc(N)c2cc1OC (stereo not given)
inactive: Potency [1] | Potency [2] | Potency [3] | Potency [4] | Potency [5] | Potency [6] | Potency [7] | outcome [8] | outcome [9] | outcome [10]

C=C(C)C(=O)OCCOC1CC2CC1C1C=CCC21 (stereo not given)
inactive: Potency [1] | Potency [2] | Potency [3] | Potency [4] | Potency [5] | Potency [6] | Potency [7] | outcome [8] | outcome [9] | outcome [10]

N#Cc1ccccc1C#N
inactive: Potency [1] | Potency [2] | Potency [3] | Potency [4] | Potency [5] | Potency [6] | Potency [7] | outcome [8] | outcome [9] | outcome [10]

Nc1ccc(C(=O)NCC(=O)O)cc1
inactive: Potency [1] | Potency [2] | Potency [3] | Potency [4] | Potency [5] | Potency [6] | Potency [7] | outcome [8] | outcome [9] | outcome [10]

CC12CCCC=C1C(=O)OC2=O (stereo not given)
inactive: Potency [1] | Potency [2] | Potency [3] | Potency [4] | Potency [5] | Potency [6] | Potency [7] | outcome [8] | outcome [9] | outcome [10]

CC(O)CCCCn1c(=O)c2c(ncn2C)n(C)c1=O (stereo not given)
inactive: Potency [1] | Potency [2] | Potency [3] | Potency [4] | Potency [5] | Potency [6] | Potency [7] | outcome [8] | outcome [9] | outcome [10]

CC1(C)C(=O)C(C)(C)C1=O
inactive: Potency [1] | Potency [2] | Potency [3] | Potency [4] | Potency [5] | Potency [6] | Potency [7] | outcome [8] | outcome [9] | outcome [10]
